16 compounds from PubChem BioAssay (EPA / NIEHS) can be followed below.

Where “and” joins values, the source holds several entries; their conditions need not be identical. Equal values may be shown once. Results filed as inconclusive are left out. More than one record can exist for a structure, and the calls need not agree. Calls of active or inactive are those of the source. How the source made its calls, unless noted: active means hit-call score of the fitted dose curve at least 0.9, where 1 is the maximum; inactive means score below 0.9.

For experiment [1], the target named is Steroid hormone receptor ERR1 (Homo sapiens) (UniProt P11474). Put plainly: ATG_ERRa_TRANS: Attagene TRANS-FACTORIAL HepG2 Assay for human Estrogen-Related Receptor alpha (ERRa) (AID 2282971; active means hit-call score of the fitted dose curve at least 0.9, where 1 is the maximum). The conditions noted are these: HepG2 Attagene TRANS reporter, ERRa transactivation. The gist of the method: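 Reporter transcripts from ERRa-Gal4 chimera activity measured in transiently transfected human HepG2 cells 24 hours after dosing, using RT-PCR with 6-FAM primer extension, HpaI digestion and capillary electrophoresis; DMSO is baseline.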

Experiment [2] concerns the target Estrogen-related receptor gamma (Homo sapiens) (UniProt P62508). The experiment can be described thus: ATG_ERRg_TRANS: Attagene TRANS-FACTORIAL HepG2 Assay for human Estrogen-Related Receptor gamma (ERRg) (AID 2282977; active means hit-call score of the fitted dose curve at least 0.9, where 1 is the maximum;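 further: hits increase reporter signal over DMSO so potencies reflect activators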). The settings on record: HepG2 Attagene TRANS reporter, ERRg transactivation. The gist of the method: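 Readout: fluorescent reporter-mRNA fragments resolved by capillary electrophoresis after RT-PCR and HpaI cut. Cells: transiently transfected HepG2 carrying GAL4-UAS reporters driven by exogenous NR-Gal4 chimeras, dosed 24 h. Activity fitted upward relative to DMSO baseline.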

Experiment [3] is described as follows: BSK_3C_uPAR: BioMAP Diversity Plus: 3C Assay for Urokinase-type plasminogen activator receptor (uPAR) Biomarker Activity (AID 2282998). The settings on record: BioMAP 3C HUVEC, uPAR biomarker ELISA; actives raise or lower the signal. The gist of the method: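 Readout: ELISA for surface uPAR. System: human umbilical vein endothelial primary cells, 24 h after chemical exposure. Analysis: bidirectional fit, DMSO baseline.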

Read-out in experiment [4]: Monocyte Chemoattractant Protein-1 (MCP1), CCL2 (gene 6347)
The experiment can be described thus: BSK_4H_MCP1: BioMAP Diversity Plus: 4H Assay for Monocyte Chemoattractant Protein-1 (MCP1) Biomarker Activity (AID 2283018). The settings on record: primary human endothelial cells (HUVEC); actives raise or lower the signal. The gist of the method:
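HUVEC primary cells, 24 h post-dose, MCP-1 by ELISA. Gain or loss of signal fitted bidirectionally vs DMSO baseline. Cytotoxicity: SRB stain (0.1% after 10% TCA fixation), read 560 nm, parallel cultures.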

Read-out in experiment [5]: Monokine induced gamma interferon (MIG), CXCL9 (gene 4283)
The experiment can be described thus: BSK_3C_MIG: BioMAP Diversity Plus: 3C Assay for Monokine induced gamma interferon (MIG) Biomarker Activity (AID 2283021).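 On AC50: MIG protein level measured by immunoassay in the treated endothelial cultures.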 The settings on record: primary human endothelial cells (HUVEC); actives raise or lower the signal. The gist of the method:
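HUVEC, 3C system; 24 h chemical exposure; MIG by ELISA; bidirectional fit vs DMSO baseline.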

Read-out in experiment [6]: Urokinase-type plasminogen activator receptor (uPAR), PLAUR (gene 5329)
Put plainly: BSK_4H_uPAR: BioMAP Diversity Plus: 4H Assay for Urokinase-type plasminogen activator receptor (uPAR) Biomarker Activity (AID 2283030). The conditions noted are these: primary human endothelial cells (HUVEC); actives raise or lower the signal. The gist of the method:
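uPAR level read by ELISA on HUVEC cultures (BioMAP 4H) 24 h post-dosing, analyzed for gain or loss relative to DMSO. Parallel SRB staining assessed overt cytotoxicity.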

Read-out in experiment [7]: Plasminogen activator inhibitor-1 (PAI1), SERPINE1 (gene 5054)
Put plainly: BSK_BE3C_PAI1: BioMAP Diversity Plus: BE3C Assay for Plasminogen activator inhibitor-1 (PAI1) Biomarker Activity (AID 2283037). The conditions noted are these: primary human bronchial epithelial cells; actives raise or lower the signal. The gist of the method: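 ELISA read-out of PAI-1 from human bronchial epithelial primary cells, 24 h post-dosing; bidirectional curve fit vs DMSO baseline, gain or loss of signal scored.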

Read-out in experiment [8]: Tissue plasminogen activator (tPA), PLAT (gene 5327)
Put plainly: BSK_BE3C_tPA: BioMAP Diversity Plus: BE3C Assay for Tissue plasminogen activator (tPA) Biomarker Activity (AID 2283041).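 On outcome: tPA level quantified by ELISA one day after compound addition.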 The conditions noted are these: primary human bronchial epithelial cells; actives raise or lower the signal. The gist of the method:
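ELISA read-out of tPA on human primary bronchial epithelial cells, 24 h post-dosing; bidirectional fit vs DMSO negative control/baseline.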

Read-out in experiment [9]: Thrombomodulin, THBD (gene 7056)
Put plainly: BSK_CASM3C_Thrombomodulin: BioMAP Diversity Plus: CASM3C Assay for Thrombomodulin Biomarker Activity (AID 2283051).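 Further: thrombomodulin protein level measured by ELISA 24 h after dosing.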 The conditions noted are these: primary human coronary artery smooth muscle cells; actives raise or lower the signal.

The nature of experiment [10]: CCTE_Harrill_HTTr_Viability_MCF7: CCTE's 6-hour Cell Viability Assessment for the High-Throughput Transcriptomics (HTTr) Platform, in MCF-7 cells cultured in DMEM + 10% fetal bovine serum, Harrill Lab (AID 2284010). The gist of the method: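 PI exclusion, high-content imaging; 8-pt dilution series, 6 h exposure; bidirectional fit vs DMSO (neg. ctrl/baseline); gain of signal = loss of membrane integrity.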

A short description of experiment [11]: ATG_ERE_CIS: Attagene CIS-FACTORIAL HepG2 Assay for Estrogen Response Element (ERE) (AID 2282940). The settings on record: HepG2 ERE cis-reporter, Attagene RNA transcript; actives raise or lower the signal. The gist of the method:
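Measuring endogenous transcription factor output, the assay doses transfected HepG2 cells for 24 hours and quantifies reporter transcripts by fluorescent RT-PCR and capillary electrophoresis, with DMSO as baseline.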

In experiment [12] the target is Bile acid receptor (Homo sapiens) (UniProt Q96RI1). Put plainly: ATG_FXR_TRANS: Attagene TRANS-FACTORIAL HepG2 Assay for Farnesoid X Receptor (FXR) (AID 2282979; active means hit-call score of the fitted dose curve at least 0.9, where 1 is the maximum;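 further: hits raise reporter mRNA above DMSO so AC50 marks FXR activation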). The conditions noted are these: HepG2 Attagene TRANS FXR-GAL4 reporter transcription. The gist of the method: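 Reporter transcripts from transfected HepG2 cells were measured 24 h after dosing, using RT-PCR with capillary electrophoresis of 6-FAM-labelled fragments. The read-out reflects activity of exogenous FXR-Gal4 chimera on GAL4-UAS units, with induction relative to DMSO.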

Experiment [13] in a line: ACEA_ER_AUC_viability: ACEA Biosciences xCELLigence Real-Time Cell Analysis on Estrogen Receptor Agonism for Viability (AID 2283782; active means hit-call score of the fitted dose curve at least 0.9, where 1 is the maximum). The gist of the method: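 Viability endpoint: reduced impedance area under the curve relative to DMSO, recorded by real-time electrode sensing over ~80 h of continuous exposure. Duplicate plates of T47D in hormone-depleted medium; eight concentrations, 1:4 dilutions, 100 uM maximum.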

Experiment [14] has as its target Estrogen receptor beta (Homo sapiens) (UniProt Q92731). Put plainly: OT_ER_ERbERb_0480: Odyssey Thera (OT) 8-hour HEK293T Protein-Complementation Assay for Estrogen Receptor-beta/-beta Homodimer (AID 2283357; active means hit-call score of the fitted dose curve at least 0.9, where 1 is the maximum;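 further: active means signal gain over DMSO baseline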). The gist of the method: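 ER-beta LBD homodimer PCA stably expressed in HEK293T; 8 h compound exposure, then formaldehyde fixation and Draq5 staining. Gain in nuclear/cytoplasmic fluorescence intensity versus DMSO vehicle, read on laser scanning cytometer.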

Experiment [15] has the same target. The experiment can be described thus: OT_ER_ERbERb_1440: Odyssey Thera (OT) 24-hour HEK293T Protein-Complementation Assay for Estrogen Receptor-beta/-beta Homodimer (AID 2283380; active means hit-call score of the fitted dose curve at least 0.9, where 1 is the maximum;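 further: scored as signal increase over DMSO baseline for both agonists and antagonists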). The gist of the method:
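Fluorescence increase, nuclear for agonists or whole-cell for antagonists, relative to DMSO vehicle, quantified by laser scanning cytometer after fixation and Draq5 staining. Readout from 24 h treatment of HEK293T cells carrying complementation-paired ER beta LBD (aa 310-547).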

For experiment [16], the target named is Retinoic acid receptor RXR-alpha (Homo sapiens) (UniProt P19793). The experiment can be described thus: OT_NURR1_NURR1RXRa_0480: Odyssey Thera (OT) 8-hour HEK293T Protein Complementation Assay for Nurr1/retinoid X receptor (RXR) (AID 2283385; active means hit-call score of the fitted dose curve at least 0.9, where 1 is the maximum). The gist of the method: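 Read-out: fluorescence from protein-fragment complementation between Nurr1 and RXRα in human HEK293T cells, 8 h after dosing. DMSO served as negative control; increased signal counted as activity.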

Experiment [17] has the same target. The experiment can be described thus: OT_NURR1_NURR1RXRa_1440: Odyssey Thera (OT) 24-hour HEK293T Protein Complementation Assay for Nurr1/retinoid X receptor (RXR) (AID 2283386; active means hit-call score of the fitted dose curve at least 0.9, where 1 is the maximum). The gist of the method: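 Fluorescence PCA read-out; HEK293T; 24 h post-dose; bait/prey fused to reporter fragments; gain-of-signal fit vs DMSO negative control.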
The target of experiment [18] is Peroxisome proliferator-activated receptor gamma (Homo sapiens) (UniProt P37231). The experiment can be described thus: OT_PPARg_PPARgSRC1_1440: Odyssey Thera (OT) 24-hour Protein-Complementation Assay for Peroxisome Proliferator-activated Receptor Gamma/ SRC-1 Co-activator (AID 2283388; active means hit-call score of the fitted dose curve at least 0.9, where 1 is the maximum;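 further: nuclear to cytoplasmic ratio of reconstituted Venus YFP fluorescence in fixed imaged cells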). The gist of the method: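 Readout is the 488 nm N/C fluorescence ratio from fixed, Draq5-stained HEK293T cells after 24 h compound exposure. Cells carried transiently transfected PPARg and SRC-1 fused to Venus fragments, transfected 48 h before treatment.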

The nature of experiment [19]: ACEA_AR_agonist_AUC_viability: ACEA Biosciences xCELLigence Real-Time Cell Analysis on Androgen Receptor Agonism for Viability (AID 2283775; active means hit-call score of the fitted dose curve at least 0.9, where 1 is the maximum). The gist of the method:
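Viability endpoint from xCELLigence impedance in 22Rv1 prostate cells at 80 h. Eight-point series, 100 uM maximum final.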

A short description of experiment [20]: ACEA_AR_antagonist_AUC_viability: ACEA Biosciences xCELLigence Real-Time Cell Analysis on Androgen Receptor Antagonism for Viability (AID 2283776; active means hit-call score of the fitted dose curve at least 0.9, where 1 is the maximum;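 further: 22Rv1 human prostate cancer cells growing on impedance electrode plates; hits lower the growth signal relative to DMSO meaning cytotoxicity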). The gist of the method: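 Impedance read-out (RT-CES): area under growth curve at 80 h post-dose, loss of signal scored vs DMSO baseline. 22Rv1 cells; 8-pt 1:4 series, top 100 uM final, ≤0.5% DMSO; biological duplicate.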

Chain of Estrogen receptor beta (Homo sapiens) (Q92731 whole entry, looked up, the tested form may be a part): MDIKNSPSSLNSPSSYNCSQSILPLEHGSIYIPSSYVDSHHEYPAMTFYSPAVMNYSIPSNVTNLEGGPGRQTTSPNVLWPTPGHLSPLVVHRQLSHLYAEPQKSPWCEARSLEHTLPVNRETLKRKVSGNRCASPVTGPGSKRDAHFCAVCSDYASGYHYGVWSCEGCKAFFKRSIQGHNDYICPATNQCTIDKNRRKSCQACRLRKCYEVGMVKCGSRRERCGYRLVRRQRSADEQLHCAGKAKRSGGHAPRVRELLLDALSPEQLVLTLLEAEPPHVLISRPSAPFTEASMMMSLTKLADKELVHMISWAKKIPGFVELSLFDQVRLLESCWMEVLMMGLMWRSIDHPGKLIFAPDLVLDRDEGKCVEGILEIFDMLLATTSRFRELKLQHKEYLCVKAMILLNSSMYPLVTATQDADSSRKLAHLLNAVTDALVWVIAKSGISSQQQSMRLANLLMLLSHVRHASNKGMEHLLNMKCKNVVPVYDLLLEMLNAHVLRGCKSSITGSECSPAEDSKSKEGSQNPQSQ
Chain of Steroid hormone receptor ERR1 (Homo sapiens) (P11474 whole entry, looked up, the tested form may be a part): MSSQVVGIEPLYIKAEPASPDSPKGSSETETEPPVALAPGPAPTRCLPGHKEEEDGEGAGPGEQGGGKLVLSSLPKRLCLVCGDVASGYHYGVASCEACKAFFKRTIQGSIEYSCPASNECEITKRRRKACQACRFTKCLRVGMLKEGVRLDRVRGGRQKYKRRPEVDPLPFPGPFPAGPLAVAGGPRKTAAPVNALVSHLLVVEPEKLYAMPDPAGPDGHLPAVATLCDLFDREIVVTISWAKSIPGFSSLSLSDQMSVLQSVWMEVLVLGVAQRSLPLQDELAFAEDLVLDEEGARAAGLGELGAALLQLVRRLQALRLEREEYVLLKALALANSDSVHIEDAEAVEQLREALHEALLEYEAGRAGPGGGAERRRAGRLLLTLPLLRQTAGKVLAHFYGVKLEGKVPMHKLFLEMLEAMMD
Chain of Retinoic acid receptor RXR-alpha (Homo sapiens) (P19793 whole entry, looked up, the tested form may be a part): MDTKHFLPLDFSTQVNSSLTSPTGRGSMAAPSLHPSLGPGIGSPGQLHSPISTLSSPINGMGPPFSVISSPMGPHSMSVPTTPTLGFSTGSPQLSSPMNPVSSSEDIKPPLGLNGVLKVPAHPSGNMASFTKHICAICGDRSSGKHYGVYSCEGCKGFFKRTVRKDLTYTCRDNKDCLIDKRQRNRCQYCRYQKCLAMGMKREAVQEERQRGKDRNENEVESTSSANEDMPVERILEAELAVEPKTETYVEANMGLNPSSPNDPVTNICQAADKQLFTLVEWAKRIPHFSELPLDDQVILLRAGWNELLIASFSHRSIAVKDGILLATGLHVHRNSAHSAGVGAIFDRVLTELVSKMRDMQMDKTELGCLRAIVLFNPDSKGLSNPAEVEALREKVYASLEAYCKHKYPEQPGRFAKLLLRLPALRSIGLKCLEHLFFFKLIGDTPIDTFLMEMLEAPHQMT
Chain of Bile acid receptor (Homo sapiens) (Q96RI1 whole entry, looked up, the tested form may be a part): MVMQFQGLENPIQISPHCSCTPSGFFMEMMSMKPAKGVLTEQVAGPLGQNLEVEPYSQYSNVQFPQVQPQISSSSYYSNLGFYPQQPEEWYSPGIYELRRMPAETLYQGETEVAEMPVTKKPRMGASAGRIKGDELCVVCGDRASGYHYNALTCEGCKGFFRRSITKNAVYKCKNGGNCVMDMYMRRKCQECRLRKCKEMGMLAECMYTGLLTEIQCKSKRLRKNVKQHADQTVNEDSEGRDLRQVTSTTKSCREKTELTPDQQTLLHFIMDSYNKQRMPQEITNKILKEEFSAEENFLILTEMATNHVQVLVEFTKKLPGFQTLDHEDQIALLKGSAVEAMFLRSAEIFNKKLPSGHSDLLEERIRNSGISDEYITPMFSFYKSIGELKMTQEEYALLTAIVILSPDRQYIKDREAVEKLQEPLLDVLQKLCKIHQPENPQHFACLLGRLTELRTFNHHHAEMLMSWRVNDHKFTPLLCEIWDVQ
Chain of Estrogen-related receptor gamma (Homo sapiens) (P62508 whole entry, looked up, the tested form may be a part): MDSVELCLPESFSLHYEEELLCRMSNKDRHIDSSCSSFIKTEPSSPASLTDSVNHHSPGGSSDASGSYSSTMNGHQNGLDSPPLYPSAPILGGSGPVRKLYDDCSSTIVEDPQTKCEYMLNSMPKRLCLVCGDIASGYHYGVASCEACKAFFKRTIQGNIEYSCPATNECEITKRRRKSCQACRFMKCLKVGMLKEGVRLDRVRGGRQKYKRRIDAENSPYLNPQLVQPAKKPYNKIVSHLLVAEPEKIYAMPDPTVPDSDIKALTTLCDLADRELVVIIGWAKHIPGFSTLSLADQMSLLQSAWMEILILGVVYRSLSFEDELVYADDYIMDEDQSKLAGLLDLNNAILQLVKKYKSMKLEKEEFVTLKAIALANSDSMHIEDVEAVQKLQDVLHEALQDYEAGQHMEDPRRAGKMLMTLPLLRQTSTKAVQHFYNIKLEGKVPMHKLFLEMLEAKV
Chain of Peroxisome proliferator-activated receptor gamma (Homo sapiens) (P37231 whole entry, looked up, the tested form may be a part): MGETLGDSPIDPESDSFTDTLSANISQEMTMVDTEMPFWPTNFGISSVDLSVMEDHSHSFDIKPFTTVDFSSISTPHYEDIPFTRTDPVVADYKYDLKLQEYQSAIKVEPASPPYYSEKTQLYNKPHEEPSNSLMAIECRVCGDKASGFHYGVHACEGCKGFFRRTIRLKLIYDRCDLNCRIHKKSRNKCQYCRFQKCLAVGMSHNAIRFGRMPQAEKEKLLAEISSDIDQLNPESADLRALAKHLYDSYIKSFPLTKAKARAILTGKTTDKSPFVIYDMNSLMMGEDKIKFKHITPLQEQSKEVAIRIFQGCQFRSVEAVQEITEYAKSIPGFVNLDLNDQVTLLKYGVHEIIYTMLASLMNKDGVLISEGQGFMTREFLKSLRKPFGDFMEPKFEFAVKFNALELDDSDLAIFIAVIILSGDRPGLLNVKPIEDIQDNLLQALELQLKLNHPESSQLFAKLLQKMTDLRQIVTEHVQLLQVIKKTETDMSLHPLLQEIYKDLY

On to `O=S(=O)(c1ccccc1)c1ccccc1`, for which the compound was called inactive in experiment [1], in experiment [2], in [3], in [4], in experiment [5] and in experiment [6]. For the same compound, the outcome in experiment [7], in experiment [8], in [9] and in experiment [10] was inactive.

Consider `O=C(O)C(Br)Br`, for which the result in [11], in experiment [12] and in experiment [13] was inactive.

One may read the AC50 as the midpoint of the concentration-response curve, whichever way the signal moves. With `COC(C)(C)CCC[C@H](C)C/C=C/C(C)=C/C(=O)OC(C)C`, the result in experiment [2] and in experiment [7] was inactive. Also, the AC50 was 33.5 µM (active) in experiment [3]; 29.8 µM (active) in experiment [4]; 39.2 µM (active) in experiment [5]; 32.6 µM (active) in experiment [6]; 9.71 µM (active) in [8]; 14.3 µM (active) in experiment [9]. The AC50 in experiment [13] was 79.3 µM (active).

`Cc1cc(C)c(C2=C(OC(=O)CC(C)(C)C)C3(CCCC3)OC2=O)c(C)c1`: the result in experiment [11], in experiment [12], in experiment [14], in experiment [15], in experiment [16] and in experiment [17] was inactive. Also, the outcome in [18], in experiment [19] and in experiment [20] was inactive.

Consider `Nc1ccc(-c2ccc(N)c(N)c2)cc1N`, for which the result in experiment [12], in experiment [3], in experiment [5], in [6], in experiment [8] and in experiment [9] was inactive. For the same compound, the compound was called inactive in experiment [13]. Besides, the AC50 in experiment [4] is 20 µM (active); in experiment [7] it was 11.1 µM (active).

`COC(=O)COc1ccc(Cl)cc1Cl`: the outcome in [1] and in experiment [2] was inactive.

Turning to `CSc1nc(N=[N+]=[N-])nc(NC(C)C)n1`, the compound was called inactive in experiment [11].

Regarding `CC[N+](=O)[O-]`, the result in [14], in experiment [15], in [17], in experiment [18] and in [20] was inactive.

As to `Nc1ccccc1C(=O)Oc1ccc2ccccc2c1`, the AC50 in [11] is 18.1 µM (active); in experiment [13], 24.4 µM (active).

With `BrCBr`, the result in experiment [11] was inactive.

`c1cc(OCC2CO2)ccc1Cc1ccc(OCC2CO2)cc1` (stereo not drawn): the call in [11] and in experiment [10] was inactive.

As for `CC(C)CCCCCCCOP(=O)(Oc1ccccc1)Oc1ccccc1`, the AC50 was 27.5 µM (active) in experiment [11]; 12.1 µM (active) in experiment [3]; 4.92 µM (active) in experiment [4]; 29.1 µM (active) in [6]; 3.97 µM (active) in experiment [7]; 3.21 µM (active) in [8]. The call in experiment [1], in experiment [12], in experiment [5] and in experiment [9] was inactive.

Regarding `C=CC(=O)OC`, the outcome in experiment [12] was inactive.

As for `COC(=O)c1ccccc1S(=O)(=O)NC(=O)Nc1nc(C)cc(C)n1`, the compound was classed as inactive in experiment [13] and in experiment [10].

Turning to `C=CCO`, the outcome in [16], in [17] and in experiment [19] was inactive.

As for `O=C(O)CCCc1ccc(N(CCCl)CCCl)cc1`, the outcome in [11], in [4], in [5], in experiment [6], in [7] and in experiment [8] was inactive. Also, the result in [9] and in experiment [10] was inactive. In addition, the AC50 in experiment [3] is 20 µM (active) and 16.3 µM (active); in experiment [5] it was 32.8 µM (active); in experiment [6], 0.687 µM (active); in [7] it was 3.97 µM (active); in experiment [8], 10.7 µM (active); in experiment [9] it was 5.06 µM (active).
